Laboratory results taken from PubChem BioAssay (NCATS).
Results filed as inconclusive are left out. The source made the active and inactive calls. The call rests on the fitted dose curve; in most records, active means well fitted inhibition curve with a large enough effect; inconclusive means small, poorly fitted or top-dose-only effect; inactive means flat fitted curve, though single readings scatter.

Key:
Test in all cases: qHTS profiling for inhibitors of Plasmodium falciparum proliferation (AID 504749); further: nearly all actives have a fitted effect of over 60% in size
Settings in all cases: P. falciparum in erythrocytes, SYBR Green DNA, 72 h; series mostly up to 28.7 µM
[1] = test system: CP265
Procedure, shortened: (§1)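 In a 72 h erythrocytic culture (37 C, humidified, 5% CO2) at 2.5% hematocrit and 0.3% starting parasitemia, compounds were tested; SYBR Green I in detergent lysis buffer stained parasite DNA overnight.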

[2] = test system: CP266
Procedure, shortened: as §1

[3] = test system: CP268
Procedure, shortened: as §1

[4] = test system: CP269
Procedure, shortened: as §1

[5] = test system: CP286
Procedure, shortened: as §1

[6] = test system: CP291
Procedure, shortened: as §1

[7] = test system: CP297
Procedure, shortened: as §1

[8] = test system: CP305
Procedure, shortened: as §1

[9] = test system: CP315
Procedure, shortened: as §1

[10] = test system: CP325
Procedure, shortened: as §1

[11] = test system: CP329
Procedure, shortened: as §1

[12] = test system: CP335
Procedure, shortened: as §1

[13] = test system: DFO2036
Procedure, shortened: as §1

[14] = test system: DIV14
Procedure, shortened: as §1

[15] = test system: DIV17
Procedure, shortened: as §1

[16] = test system: DIV30
Procedure, shortened: as §1

[17] = test system: Dd2
Procedure, shortened: as §1

[18] = test system: ECU
Procedure, shortened: as §1

[19] = test system: FAB9
Procedure, shortened: as §1

[20] = test system: GB4
Procedure, shortened: as §1

[21] = test system: HB3
Procedure, shortened: as §1

[22] = test system: ICS
Procedure, shortened: as §1

[23] = test system: JCK
Procedure, shortened: as §1

[24] = test system: N140
Procedure, shortened: as §1

[25] = test system: P93_24
Procedure, shortened: as §1

[26] = test system: P94_40
Procedure, shortened: as §1

[27] = test system: PAD
Procedure, shortened: as §1

[28] = test system: PC15
Procedure, shortened: as §1

[29] = test system: PC26
Procedure, shortened: as §1

[30] = test system: PC49
Procedure, shortened: as §1

[31] = test system: SC27B
Procedure, shortened: as §1

[32] = test system: TAB109
Procedure, shortened: as §1

[33] = test system: TAB113
Procedure, shortened: as §1

[34] = test system: TAB165
Procedure, shortened: as §1

Measured: Potency

CN1[C@@H]2CC(OC(=O)[C@@H](CO)c3ccccc3)C[C@@H]1[C@H]1O[C@H]12 (some centres undefined)
inactive: [1] | [2] | [3] | [4] | [5] | [6] | [7] | [8] | [9] | [10] | [11] | [12] | [13] | [14] | [15] | [16] | [17] | [18] | [19] | [20] | [21] | [22] | [23] | [24] | [25] | [26] | [27] | [28] | [29] | [30] | [31] | [32] | [33] | [34]
